From PMC4336329 (PLoS ONE, 2015)
The whole screen tested about 310,000 compounds, of which about 14,000 (4.5%) showed an effect of 50% or more. The effect is printed as a negative number. This excerpt belongs to a sample that is enriched for strong results.

Target: human ether-à-go-go-related gene (hERG) potassium channel (human, UniProt Q12809)
Experiment: primary screen, population patch clamp on CHO cells stably expressing hERG; higher = less effect of the substance
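Note: peak tail current of the secondary pulse compared with the same well before compound.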

Sequence of human ether-à-go-go-related gene (hERG) potassium channel (Q12809 whole entry, looked up): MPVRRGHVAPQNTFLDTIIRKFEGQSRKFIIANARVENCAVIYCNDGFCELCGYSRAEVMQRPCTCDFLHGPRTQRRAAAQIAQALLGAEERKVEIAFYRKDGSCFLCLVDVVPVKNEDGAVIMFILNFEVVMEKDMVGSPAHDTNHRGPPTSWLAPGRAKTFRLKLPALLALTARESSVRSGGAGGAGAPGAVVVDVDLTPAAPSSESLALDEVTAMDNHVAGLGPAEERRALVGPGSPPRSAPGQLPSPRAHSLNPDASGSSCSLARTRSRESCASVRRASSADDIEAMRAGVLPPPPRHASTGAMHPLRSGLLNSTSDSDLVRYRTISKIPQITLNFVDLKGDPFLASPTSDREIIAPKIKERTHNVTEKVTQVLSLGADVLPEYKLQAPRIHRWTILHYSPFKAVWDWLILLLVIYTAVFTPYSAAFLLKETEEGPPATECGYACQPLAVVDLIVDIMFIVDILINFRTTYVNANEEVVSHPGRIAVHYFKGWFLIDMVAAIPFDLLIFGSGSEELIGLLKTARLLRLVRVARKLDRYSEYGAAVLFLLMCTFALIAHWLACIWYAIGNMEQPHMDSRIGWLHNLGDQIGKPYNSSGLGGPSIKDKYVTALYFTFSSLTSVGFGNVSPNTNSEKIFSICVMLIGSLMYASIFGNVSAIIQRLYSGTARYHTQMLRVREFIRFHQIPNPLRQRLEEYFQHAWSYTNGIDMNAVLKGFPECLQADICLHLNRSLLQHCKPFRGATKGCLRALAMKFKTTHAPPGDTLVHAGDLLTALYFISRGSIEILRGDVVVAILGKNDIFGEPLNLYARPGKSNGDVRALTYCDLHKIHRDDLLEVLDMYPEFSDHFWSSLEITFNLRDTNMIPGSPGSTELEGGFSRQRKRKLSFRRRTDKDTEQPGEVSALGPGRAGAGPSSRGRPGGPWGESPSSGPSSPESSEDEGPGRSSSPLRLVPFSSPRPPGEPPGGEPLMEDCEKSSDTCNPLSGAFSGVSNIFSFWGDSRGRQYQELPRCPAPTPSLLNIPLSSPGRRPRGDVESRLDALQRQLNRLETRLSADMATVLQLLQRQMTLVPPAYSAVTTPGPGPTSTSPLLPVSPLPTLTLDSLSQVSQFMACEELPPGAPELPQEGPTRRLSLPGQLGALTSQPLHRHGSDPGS

| SMILES | hERG current change (%, negative = inhibition) at 10uM [%] |
| --- | --- |
| CCN(CC)S(=O)(=O)c1ccc(N2CCCC2)c(NC(=O)c2ccc(OC)cc2OC)c1 | -43 |
| CSc1cccc(NC(C)C(=O)NCc2ccccc2)c1 (centres unmarked) | 2.74 |
| O=C(NCCCCc1ccccc1)c1ccccc1Cl | -9.21 |
| O=C(C1=C[C@H](c2ccc3c(c2)OCO3)C[C@H](OCCCCO)O1)N1CCOCC1 | -1.14 |
| Cc1nc(CN(C)C(=O)C2CCC(=O)N(CCc3cccc(F)c3)C2)cs1 (centres unmarked) | -7.62 |
| Cc1nnc(NC(=O)C2CCCN(S(=O)(=O)Cc3ccccc3)C2)s1 (centres unmarked) | -2.64 |
| Cc1ccn2c(NCc3ccccc3)c(-c3cccs3)nc2c1 | 12.5 |
| CCOC(=O)C1CCN(C(=O)c2sc3nc(-c4ccc(F)cc4)cn3c2C)CC1 | -60.5 |
| O=C(COC(=O)c1ccc(S(=O)(=O)N2CCOCC2)cc1)NCc1cccs1 | 2.5 |
| CCCOc1ccc(C(C)=O)cc1CSc1nc(O)cc(=O)[nH]1 | 14.4 |
| CC(C)n1c(N2CCN(C(=O)Nc3ccc(F)cc3F)CC2)nc2ccccc21 | -26.3 |
| Cc1cc(NC(=O)C2CC(=O)N(c3ccccc3Cl)C2)no1 (centres unmarked) | 14.6 |
| CN(CC(=O)NC1CCN(Cc2ccccc2)CC1)S(=O)(=O)c1ccc(Br)s1 | -18 |
| Cc1ccc2oc(C(=O)N3CCC(N4CCSCC4)CC3)c(C)c2c1 | -30.6 |
| O=C(Nc1nccs1)c1ccc(Cl)cc1[N+](=O)[O-] | -9.1 |
| Cc1ccc(-n2ncc3c2CC(C)(C)CC3NC(=O)CCc2c(C)noc2C)cc1 (centres unmarked) | -32.3 |
| CCn1c(SCC(=O)Nc2cc(S(=O)(=O)N3CCOCC3)ccc2OC)nnc1-c1ccncc1 | 13.8 |
| Cc1nc2c(-c3ccc(F)cc3)c(C)nn2c(C)c1CCC(=O)N1CCOCC1 | -53.3 |
| COc1ccc(C(=O)c2c[nH]c(C(=O)N=CN(C)C)c2)cc1 | 10.2 |
| O=C(c1cc([N+](=O)[O-])ccc1Cl)N1CCN(c2ccc([N+](=O)[O-])cc2)CC1 | -73.6 |
| CCCCCc1nnc(NC(=O)c2cccc(S(=O)(=O)N3CCOCC3)c2)s1 | -41.8 |

| SMILES | hERG current change (%, negative = inhibition) at 10uM [%] |
| --- | --- |
| COC(=O)c1ccc(C(c2c(N)n(CC(C)C)c(=O)[nH]c2=O)N2CCN(c3ccccc3)CC2)cc1 (centres unmarked) | -8.97 |
| Cc1cc(=O)oc2ccc(OCC(=O)O)cc12 | 16.1 |
| N#CC1(NC(=O)COC(=O)c2cc(=O)[nH]c3ccccc23)CCCCC1 | 14 |
| COCCn1c(SCC(=O)N2CCCCC2)nc2c([nH]c3ccccc32)c1=O | -20.5 |
| O=C(O)c1c2c(nc3ccccc13)CCCCC2 | 15.8 |
| CCCNC(=O)c1cc(S(=O)(=O)N2CCc3ccccc32)cn1C | -0.715 |
| CCN(Cc1ccccc1)C(=O)c1cc(COc2c(F)cccc2F)on1 | 3.85 |
| O=C(c1ccc2ccccc2c1)N1CCN(c2ccc([N+](=O)[O-])c(N3CCOCC3)c2)CC1 | -18.8 |
| CO/N=C/CC(=O)Nc1ccc(F)cc1F | 13.3 |
| O=C(Nc1ccncc1)c1cccn(Cc2ccccc2)c1=O | -55.8 |
| COCCn1c(SCC(=O)Nc2ccc(Cl)cn2)nnc1-c1ccncc1 | -54.2 |
| COc1ccc(-n2cnc3cc(NCc4ccco4)ccc32)cc1 | -67.3 |
| CN(C)/C=C/C(=O)c1ccc2noc(-c3ccccc3)c2c1 | -62.6 |
| COc1ccc(C)cc1-n1c(SCC(=O)NC2CC2)nc2ccccc2c1=O | -17.4 |
| Cl.OC(COCc1ccc2c(c1)OCO2)CN1CCC(Cc2ccccc2)CC1 (centres unmarked) | -87.6 |
| COc1ccc2sc(N(CCCN(C)C)C(=O)c3ccc(S(=O)(=O)N4CCCc5ccccc54)cc3)nc2c1.Cl | -14.4 |
| Cc1cc(-c2cccs2)c2c(n1)sc1c(=O)[nH]c(=O)[nH]c12 | 5.3 |
| COc1ccc(CCNC(=O)c2cc(-c3ccc4c(c3)OCO4)on2)cc1OC | -4.11 |
| O=C1C=C(c2ccc3ncccc3c2)C[C@@H](c2ccc(Cl)cc2)C1 | -3.34 |
| Cc1ccc(C)c2c1cc(C)c1nnc(SCC(=O)c3cccs3)n12 | -61.5 |
